# Source: PubChem BioAssay (NCI)
# The panel holds about 79,000 compounds, 15% with a hit somewhere; the sample as a whole holds those more often. Unmarked numbers belong to inactive results. Calls of active or inactive are those of the source. Cut-off read from the data, not from the text of the source: active = growth inhibition above about 70%; inactive = the rest.
# Tests used:
# [1] = NCI Yeast Anticancer Drug Screen. Data for the rad50 strain (AID 155);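 note: 0% = growth of vehicle-only cultures of the same strain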; settings: S. cerevisiae rad50 strain growth inhibition, stronger effect = higher value
# In short: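 Vehicle-treated cultures provide the reference for the growth inhibition reported for compound-exposed, repair-deficient yeast.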
# [2] = NCI Yeast Anticancer Drug Screen. Data for the mec2-1 strain (AID 157); settings: S. cerevisiae mec2-1 strain, stronger effect = higher value
# In short: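 Test agents were screened against the mec2-1 yeast strain, with defined DNA repair or cell cycle alteration. Growth was scored as inhibition against vehicle-only controls.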
# [3] = NCI Yeast Anticancer Drug Screen. Data for the sgs1 mgt1 strain (AID 161);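 note: 0% = growth of cultures given vehicle only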; settings: S. cerevisiae sgs1 mgt1 strain, stronger effect = higher value
# In short: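 Read-out: growth inhibition vs vehicle controls. Cells: mutant yeast strain deficient in DNA damage repair.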
# [4] = NCI Yeast Anticancer Drug Screen. Data for the cln2 rad14 strain (AID 165);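 note: 0% = growth equal to vehicle treated cultures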; settings: S. cerevisiae cln2 rad14 strain, stronger effect = higher value
# In short: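 Growth of compound-exposed yeast (cln2 rad14 genotype) measured and expressed as inhibition relative to vehicle.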
# [5] = NCI Yeast Anticancer Drug Screen. Data for the bub3 strain (AID 167); settings: S. cerevisiae bub3 mutant strain, stronger effect = higher value
# In short: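 Mutant yeast screening strain plus compound; vehicle-treated cultures serve as the 0% inhibition reference.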
# [6] = NCI Yeast Anticancer Drug Screen. Data for the mlh1 rad18 strain (AID 175); settings: S. cerevisiae mlh1 rad18 strain growth inhibition, stronger effect = higher value
# In short: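 In this whole-cell yeast screen, a strain with altered DNA damage repair is challenged with compound, and its growth is measured against matched vehicle-treated controls.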
# [7] = at 5.0 µM (retest, dose inferred, filed as 0.5)
# [8] = at 50.0 µM (retest, dose inferred, filed as 5.0)
SMILES,"growth inhibition [1, 7]","growth inhibition [1, 8]",growth inhibition ([1]; at 50.0 µM),"growth inhibition [2, 7]","growth inhibition [2, 8]",growth inhibition ([2]; at 50.0 µM),"growth inhibition [3, 7]","growth inhibition [3, 8]",growth inhibition ([3]; at 50.0 µM),"growth inhibition [4, 7]","growth inhibition [4, 8]",growth inhibition ([4]; at 50.0 µM),"growth inhibition [5, 7]","growth inhibition [5, 8]",growth inhibition ([5]; at 50.0 µM),"growth inhibition [6, 7]","growth inhibition [6, 8]",growth inhibition ([6]; at 50.0 µM)
CC(C)CCCC(C)C1CCC2C3CC=C4OC(=O)CCC4(C)C3CCC12C (stereo not given),-11%,88% (active),83.4% (active),-2%,85% (active),91.8% (active),-35%,93% (active),76.2% (active),-2%,93% (active),85.2% (active),-1%,91% (active),86.3% (active),-1%,94% (active),90.6% (active)
CCCCCCCCCCCCCCCC[N+](C)(C)CCCCCC(=O)OC,99% (active),99% (active),98.9% (active),100% (active),100% (active),99.1% (active),100% (active),100% (active),99% (active),99% (active),99% (active),97.4% (active),100% (active),100% (active),98.5% (active),100% (active),100% (active),98.7% (active)
FC(F)(F)c1ccccc1NC(=S)SCc1ccc2c(c1)OCO2,7%,95% (active),98.8% (active),8%,98% (active),99% (active),1%,97% (active),99% (active),2%,96% (active),98% (active),3%,95% (active),98.3% (active),1%,96% (active),99% (active)
CC(=O)C(C=O)C(C)=O.CC(=O)CC(C)=O.CC(=O)CC(C)=O.[Ru],4%,59%,36.9%,60%,98% (active),97.9% (active),16%,61%,50.5%,0%,44%,36%,-7%,33%,-1.3%,11%,66%,52.8%
O=C1/C(=C/c2cccc([N+](=O)[O-])c2)CCCc2ccccc21,4%,92% (active),73.5% (active),7%,94% (active),68.8%,13%,94% (active),83.2% (active),-5%,91% (active),70.7% (active),20%,94% (active),84.8% (active),9%,93% (active),75.9% (active)
N#C/C=C/C=C/C#N,1%,2%,24.4%,5%,2%,79.8% (active),2%,3%,6.95%,-1%,-3%,78.4% (active),-2%,-5%,99.5% (active),-4%,-1%,56.3%
CC1CC(C)CC(C(O)(C(=O)O)C2CC(C)CC(C)C2)C1 (stereo not given),23%,99% (active),99.2% (active),18%,99% (active),97% (active),10%,99% (active),99.5% (active),82% (active),100% (active),78.5% (active),29%,-34%,94% (active),18%,99% (active),99.5% (active)
Cc1cc(Cc2cccc(Cl)c2)ccc1O,-8%,99% (active),99.5% (active),-34%,99% (active),99.7% (active),-2%,99% (active),99.3% (active),-21%,99% (active),99.4% (active),-20%,99% (active),99.6% (active),-8%,99% (active),99.5% (active)
N#CC12CC3=C(N=C1NC1=C(CCc4ccccc41)C2)c1ccccc1CC3 (stereo not given),24%,51%,57.8%,19%,34%,42.8%,20%,44%,48.5%,18%,29%,17.9%,23%,45%,51.1%,20%,60%,24.6%
S=c1[nH]c2c(-c3ccccc3)cccc2s1,-4%,74% (active),62.1%,-6%,62%,76.9% (active),12%,78% (active),86.2% (active),-16%,41%,60.5%,-20%,44%,53.8%,1%,65%,87.5% (active)
